Shown is part of a subset that was picked to be rich in hits.
KDM5B inh – blocks human KDM5B histone demethylase activity; actives 2.6% (n = 220,000); Q9UGL1; Potency, µM (highest dose often 57.7 µM), most hits filed as inhibitors; AID 1347165; KDM5B demethylase, FDH-coupled NADH fluorescence (FDH is formaldehyde dehydrogenase); active means well fitted inhibition curve with a large enough effect; further: 0% is about no effect; nearly all actives have a fitted effect of over 70% in size
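Measured: NADH fluorescence change, 30 min, RT. System: KDM5BΔAP 200 nM final, H3K4me3 peptide, α-KG, Fe(II), ascorbate, NAD⁺ plus FDH, pH 7.5 HEPES. Compounds: titrated, 10 min pre-incubation with enzyme.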
* hit, by the source's call; i = inactive. Potency means the concentration at half of the fitted maximal effect.

SMILES	KDM5B inh
COc1cccc(Nc2ncc3c(n2)C(C)(C(=O)Nc2nc(C)cs2)CC3)c1 (stereo not drawn)	35µM*
COc1ccc(C2=CC(c3ccc(Cl)cc3)n3nnnc3N2)c(OC)c1 (stereo not drawn)	i
O=C(c1cc2c(s1)CCCC2)N1CCc2c(nc3cc(-c4ccccc4)[nH]n3c2=O)C1	i
COCCNc1nc2c([S+](=O)([O-])c3ccncc3)nnn2c2ccccc12	i
O=C(NCc1cccs1)c1ccc(CSc2nc3ccncc3n2Cc2ccccc2)cc1	i
Cc1ccccc1CCNC(=O)c1cccc2ncccc12	i
N#CC(C#N)=C1C=C(c2ccccc2)OC2=C1CCCC2	i
COCc1nc2nccc(-c3ccc(OC)cc3F)n2n1	28µM*
CN1C(=O)c2cccn2CC1CNC(=O)c1cc2ccccc2[nH]1 (stereo not drawn)	16µM*
Cc1nc(NC2CCCCC2)ncc1C(=O)O	32µM*
O=C1COc2ccc(-c3cccc(O)c3)nc2CN1Cc1ccc(C(F)(F)F)cc1	i
COc1ccc(NC(=O)Cn2c(=O)n(Cc3ccc4c(c3)OCO4)c(=O)c3ccc(C(=O)NC4CCCCC4)cc32)cc1	i
O=C1CC2(CCN(Cc3ccc(F)cc3)CC2)Oc2ccccc21	28µM*
CC(C)CNC(=O)C1(CCO)CCN(c2ncccn2)C1 (stereo not drawn)	25µM*
C#CCNC(=O)c1nc(-c2ccc(F)cc2)c2ccccn12	i
CNC(=O)CCn1ncc2cc(OCc3ccccc3-c3ccc(F)cc3)ccc21	i
CNc1c(NC(=O)C2CC(=O)N(c3ccc(C)cc3)C2)c(=O)oc2ccccc12 (stereo not drawn)	i
COc1ccc(-c2noc([C@@H]3CCCN3C(=O)Cc3ccc(C)cc3)n2)cc1OC	32µM*
Cc1ccc2oc(-c3ccccc3F)cc(=O)c2c1	i
Cc1cccc(-n2nc(C)c(CCC(=O)NC3CC3)c2Oc2ccc(F)cc2F)c1	i
CCOCC(=O)Nc1nn(-c2ccc(F)cc2)c2cccc(N3CCOC3=O)c12	25µM*
CNS(=O)(=O)c1ccc(C)c(C(=O)N2CCCC(c3nc4ccccc4[nH]3)C2)c1 (stereo not drawn)	i
COCCNC(=O)N1[C@@H]2CC[C@H]1CC(NC(=O)c1ccc(F)cc1)C2 (stereo partly drawn)	i
O=C(NCc1ccncc1)c1nc2c(o1)CCN(Cc1ccc3[nH]ccc3c1)CC2	i
Cc1cc2c(c(=O)n1Cc1ccc3c(c1)OCO3)C(c1ccccc1Cl)C(C#N)=C(N)O2 (stereo not drawn)	i
SMILES	KDM5B inh
O=C(c1ccc2ccccc2n1)N1CCC(C(=O)N2CCCCCC2)CC1	i
C[C@H](NC(=O)C(=O)Nc1ccc2cc[nH]c2c1)c1ccccc1	i
C#CCNC(=O)c1cc(-c2ccc([S+](C)(=O)[O-])cc2)c2cccn2n1	i
C/C(=N/Nc1cc(C(F)(F)F)ccc1Cl)c1cccc(Br)c1	i
CCC(=O)N1CCC(Oc2ccc(NC(=O)Cc3ccncc3)cn2)C1 (stereo not drawn)	i
N#Cc1ccc(C(=O)N2CC=C(c3c[nH]c4ccccc34)CC2)cc1	i
CCn1cc(-c2ccc(Cl)cc2)cc1C(=O)NCC(=O)OC	i
CCCCn1c(=O)[nH]c(=O)c2c1nc(CNc1cccc(F)c1)n2CCC(C)C	i
OCC1CN(c2ccncn2)CC12CCN(Cc1cc(F)c(F)c(F)c1)CC2 (stereo not drawn)	i
CC(NC(=O)Cc1csc2nc(-c3ccccc3)cn12)c1ccc(Cl)cc1 (stereo not drawn)	i
COc1ccc(C(=O)N2CCCC3(C2)NC(=O)N(Cc2ccc(C)cc2)C3=O)cc1OC (stereo not drawn)	i
COc1ccccc1Nc1nc2ccccc2nc1NS(=O)(=O)c1ccc(C)c(C)c1	i
Cc1cc(C)n2nc(CC(=O)Nc3nc(-c4cccc(Cl)c4)cs3)nc2n1	i
Cc1c(C#N)c(NC(=O)CSc2nnc(C)n2-c2ccccc2)n(Cc2ccccc2)c1C	i
COc1ccccc1OCCNC(=O)c1cc2n(n1)CC(c1ccc(Cl)cc1)OC2 (stereo not drawn)	i
C#CCNC(=O)COC(=O)c1cccnc1Nc1cccc(C(F)(F)F)c1	i
Cc1ccc(-n2c(SCc3cccc(C)c3)nc3c(=O)[nH]cnc32)cc1	i
CCCC(=O)Nc1ccc(CNCc2ccc(Br)cc2)cc1	i
CCC(C)NC(=O)COC(=O)c1ccc2nc(C)c(C)nc2c1 (stereo not drawn)	i
CCN1C(=O)C(Cc2ccccc2OC)c2ccccc21 (stereo not drawn)	i
COc1ccc(-c2noc([C@@H]3CCCN3C(=O)c3ccc(F)cc3)n2)cc1OC	i
COC[C@@H]1CN(c2cnccn2)C[C@H]1C(=O)NCCc1ccccn1	20µM*
CC(C)(C)c1csc(NC(=O)C2CC(=O)N(c3n[nH]c4cccc(F)c34)C2)n1 (stereo not drawn)	i
COc1ccccc1C(C)N(C)C(=O)c1csc2nc(-c3ccccc3C)cn12 (stereo not drawn)	i
CCOC(=O)C(Cc1cc(C)c(CC(C(=O)OCC)C(=O)OCC)cc1C)C(=O)OCC	i
SMILES	KDM5B inh
CCCCNC(=O)c1cc2n(n1)CC(c1ccc(Cl)cc1)OC2 (stereo not drawn)	i
O=C(NCC(F)(F)F)c1cc(Br)cn2ccnc12	35µM*
O=C(NCCCN1CCCC1)c1ccncc1	i
O=C(CCC(F)(F)F)N1CCC(Oc2cnc3c(ccn3-c3cncnc3)c2)CC1	i
O=C(Nc1cccc(C(F)(F)F)c1)c1nc2c(o1)CCN(Cc1cccs1)CC2	32µM*
C=CCNC(=O)CNC(=O)NCc1ccc(F)cc1	i
CS(=O)(=O)c1ccc(-c2nc(C(=O)NCc3cccnc3)n3ccncc23)cc1	10µM*
CCNC(=O)N[C@@H]1C=C[C@@H](c2c(C)nn(-c3ccc(C(C)(C)C)cc3)c2C)C1	i
COC[C@@H]1[C@H](NC(=O)CN2CCN(c3cccc(C)c3)CC2)[C@@H]2CCO[C@H]12	i
COc1ccc(NC(=O)CSc2nc3cc(C)[nH]c3c(=O)n2C)cc1Cl	i
COc1ccc(OC)c(NC(=O)C(C)OC(=O)c2cccnc2)c1 (stereo not drawn)	i
COCCNC(=O)CCCN1C(=O)COc2ccc(C(=O)COc3c(C)ccc(C)c3C)cc21	i
O=C(Cc1c[nH]c2ccccc12)Nc1nc2ccc(Cl)cc2s1	i
CC(C)N1C[C@H](O)C[C@H]1c1nnc2n1CCN(C(=O)Cc1cccc(F)c1)CC2	i
Cc1ccc(-n2c(=O)c3ccc(C(=O)NCc4ccccc4Cl)cc3n(Cc3cccc(F)c3)c2=O)cc1	i
CN1Cc2nc(-c3cccc(C(F)(F)F)c3)ccc2OCC1=O	i
Cc1ccc(N2C(=O)CSC23C(=O)Nc2ccccc23)cc1Br (stereo not drawn)	i
CCCc1noc(-c2cccn3c(CNC(=O)c4cc(Cl)ccc4F)nnc23)n1	22µM*
CCCc1c(C)[nH]c2c(Br)cccc2c1=O	i
O=C(c1cccc(Cl)c1)N(Cc1ccco1)c1ccccc1	i
Cc1ccc2c(C(=O)O)cc(NC(=O)C3CCC3)cc2n1	22µM*
Cc1ccccc1-c1nc2scc(CCNC(=O)C(=O)Nc3cc(F)ccc3F)n2n1	i
O=[N+]([O-])c1cccc(/C=N/NC(=S)Nc2ccccc2)c1	i
O=C(Cn1nc(-c2ccccc2)c2ccccc2c1=O)Nc1cccc(C(F)(F)F)c1	i

Compound activity (PubChem BioAssay)
